# Assays:
# Test in all cases: DAPPL (digital affinity profiling via proximity ligation, sequencing); 10 mM Tris-HCl pH 7.5, 50 mM NaCl, 1 mM DTT, 4% glycerol, room temperature, 30 min; GST-TFs on glutathione beads, 16-mer random dsDNA library, 0.1% formaldehyde crosslink after washing; high values mean tight binding
# FEV = target: T1, FEV (Homo sapiens, UniProt Q99581 1-238); conditions: protein: recombinant; tags: N-terminal GST; dsDNA, one strand shown
# T1 sequence: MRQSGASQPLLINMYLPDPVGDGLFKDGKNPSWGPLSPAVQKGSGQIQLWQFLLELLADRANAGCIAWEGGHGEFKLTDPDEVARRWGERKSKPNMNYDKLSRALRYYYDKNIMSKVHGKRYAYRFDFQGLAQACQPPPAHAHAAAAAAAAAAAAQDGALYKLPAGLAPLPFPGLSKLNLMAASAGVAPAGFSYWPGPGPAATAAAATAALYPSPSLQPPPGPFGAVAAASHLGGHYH
# Outline: (§1)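 Binding signal is given per hexamer as its read frequency for a factor divided by its frequency in the tag-only sample. GST-fused human transcription factors were expressed in yeast, captured on glutathione beads, barcoded with DNA and pooled with that sample, then incubated with 200 nmole of a 16-mer random double-stranded DNA library in Tris/NaCl/DTT/glycerol buffer for 30 min at room temperature. The pools were then washed, crosslinked, proximity-ligated, amplified by PCR and sequenced on an Illumina NextSeq500.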
# ETV5 = ETV5 (Homo sapiens, UniProt P41161 1-510); conditions: protein: recombinant; tags: N-terminal GST; dsDNA, one strand shown
# Sequence of ETV5 (P41161 whole entry): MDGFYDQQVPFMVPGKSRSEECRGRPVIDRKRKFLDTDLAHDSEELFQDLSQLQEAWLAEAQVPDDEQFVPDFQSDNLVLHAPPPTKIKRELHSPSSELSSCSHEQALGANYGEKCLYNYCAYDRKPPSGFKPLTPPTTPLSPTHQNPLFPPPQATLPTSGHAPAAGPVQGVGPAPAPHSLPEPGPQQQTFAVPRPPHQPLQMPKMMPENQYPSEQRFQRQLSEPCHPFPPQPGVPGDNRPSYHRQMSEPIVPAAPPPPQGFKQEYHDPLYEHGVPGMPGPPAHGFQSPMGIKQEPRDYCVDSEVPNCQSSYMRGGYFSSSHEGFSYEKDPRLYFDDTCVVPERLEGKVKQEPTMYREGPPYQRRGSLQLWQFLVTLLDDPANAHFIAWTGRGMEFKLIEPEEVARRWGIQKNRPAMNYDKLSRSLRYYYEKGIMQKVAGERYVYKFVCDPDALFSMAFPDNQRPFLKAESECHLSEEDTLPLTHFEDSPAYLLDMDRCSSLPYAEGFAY
# Outline: as §1
# HSF1 = HSF1 (Homo sapiens, UniProt Q00613 1-529); conditions: protein: recombinant; tags: N-terminal GST; chain copies: 3; dsDNA, one strand shown
# Sequence of HSF1 (Q00613 whole entry): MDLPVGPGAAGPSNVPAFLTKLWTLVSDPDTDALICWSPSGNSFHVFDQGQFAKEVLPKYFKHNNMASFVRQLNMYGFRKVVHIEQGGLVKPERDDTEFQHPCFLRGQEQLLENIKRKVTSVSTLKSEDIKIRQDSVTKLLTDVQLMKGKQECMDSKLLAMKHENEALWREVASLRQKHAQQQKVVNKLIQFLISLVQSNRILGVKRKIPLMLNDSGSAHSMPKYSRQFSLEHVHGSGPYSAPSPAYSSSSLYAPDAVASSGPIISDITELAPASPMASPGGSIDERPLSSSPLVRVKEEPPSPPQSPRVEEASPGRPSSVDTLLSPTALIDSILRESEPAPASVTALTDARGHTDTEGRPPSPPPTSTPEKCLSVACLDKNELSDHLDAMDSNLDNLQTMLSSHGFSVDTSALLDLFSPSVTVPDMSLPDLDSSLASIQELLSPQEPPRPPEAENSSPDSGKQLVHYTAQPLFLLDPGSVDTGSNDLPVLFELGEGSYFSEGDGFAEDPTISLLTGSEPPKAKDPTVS
# Outline: as §1
# SPIC = target: T2, SPIC (Homo sapiens, UniProt Q8N5J4 1-248); conditions: protein: recombinant; tags: N-terminal GST; dsDNA, one strand shown
# T2 sequence: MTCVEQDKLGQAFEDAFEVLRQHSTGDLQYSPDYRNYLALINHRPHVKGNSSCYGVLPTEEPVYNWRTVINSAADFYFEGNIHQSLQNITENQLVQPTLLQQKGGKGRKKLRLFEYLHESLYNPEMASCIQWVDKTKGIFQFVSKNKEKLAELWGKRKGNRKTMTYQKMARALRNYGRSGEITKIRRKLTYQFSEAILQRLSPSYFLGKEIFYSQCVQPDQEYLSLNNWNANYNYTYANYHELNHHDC
# Outline: as §1
# ELF4 = ELF4 (Homo sapiens, UniProt Q99607 1-663); conditions: protein: recombinant; tags: N-terminal GST; dsDNA, one strand shown
# Sequence of ELF4 (Q99607 whole entry): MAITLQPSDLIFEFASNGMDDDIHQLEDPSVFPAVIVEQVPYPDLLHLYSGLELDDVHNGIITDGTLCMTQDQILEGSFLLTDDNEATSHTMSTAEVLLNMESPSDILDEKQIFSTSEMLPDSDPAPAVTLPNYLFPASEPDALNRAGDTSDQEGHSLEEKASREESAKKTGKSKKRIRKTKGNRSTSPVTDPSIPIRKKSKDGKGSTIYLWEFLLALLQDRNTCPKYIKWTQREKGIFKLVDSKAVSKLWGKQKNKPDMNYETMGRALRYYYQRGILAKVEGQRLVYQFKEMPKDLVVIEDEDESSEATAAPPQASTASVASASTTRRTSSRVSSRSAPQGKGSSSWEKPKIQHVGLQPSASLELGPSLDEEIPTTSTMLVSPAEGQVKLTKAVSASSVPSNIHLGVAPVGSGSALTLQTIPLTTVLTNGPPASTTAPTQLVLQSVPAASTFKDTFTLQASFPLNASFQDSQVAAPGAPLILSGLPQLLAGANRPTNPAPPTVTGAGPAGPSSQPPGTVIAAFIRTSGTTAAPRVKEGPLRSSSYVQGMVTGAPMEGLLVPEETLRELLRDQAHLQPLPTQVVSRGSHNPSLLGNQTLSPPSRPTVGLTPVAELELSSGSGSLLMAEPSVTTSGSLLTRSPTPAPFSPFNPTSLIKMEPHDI
# Outline: as §1
# ELK4 = target: T3, ELK4 (Homo sapiens, UniProt P28324-2 1-405); conditions: protein: recombinant; tags: N-terminal GST; dsDNA, one strand shown
# T3 sequence: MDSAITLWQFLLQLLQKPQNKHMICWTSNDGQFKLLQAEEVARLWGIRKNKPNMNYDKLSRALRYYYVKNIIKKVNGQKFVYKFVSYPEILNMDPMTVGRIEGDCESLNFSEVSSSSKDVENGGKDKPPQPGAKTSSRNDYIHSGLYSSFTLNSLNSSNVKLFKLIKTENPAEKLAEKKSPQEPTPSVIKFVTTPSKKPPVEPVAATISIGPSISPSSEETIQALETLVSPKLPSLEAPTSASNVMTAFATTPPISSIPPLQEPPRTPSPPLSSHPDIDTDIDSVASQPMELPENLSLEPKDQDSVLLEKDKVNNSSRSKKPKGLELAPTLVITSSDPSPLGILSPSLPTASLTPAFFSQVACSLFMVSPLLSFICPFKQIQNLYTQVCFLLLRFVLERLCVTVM
# Outline: as §1
# ETV2 = target: T4, ETV2 (Homo sapiens, UniProt O00321 1-342); conditions: protein: recombinant; tags: N-terminal GST; dsDNA, one strand shown
# T4 sequence: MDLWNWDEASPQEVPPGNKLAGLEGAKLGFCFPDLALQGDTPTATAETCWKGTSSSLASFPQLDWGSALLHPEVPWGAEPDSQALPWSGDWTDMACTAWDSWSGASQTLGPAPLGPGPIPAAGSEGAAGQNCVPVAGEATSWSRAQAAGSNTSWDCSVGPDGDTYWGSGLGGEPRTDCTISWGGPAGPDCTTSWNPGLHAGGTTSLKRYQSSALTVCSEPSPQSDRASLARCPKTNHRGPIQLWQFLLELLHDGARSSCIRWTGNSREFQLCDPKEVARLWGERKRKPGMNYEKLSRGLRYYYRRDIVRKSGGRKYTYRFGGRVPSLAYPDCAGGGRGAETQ
# Outline: as §1
# ELF3 = target: T5, ELF3 (Homo sapiens, UniProt P78545 1-371); conditions: protein: recombinant; tags: N-terminal GST; dsDNA, one strand shown
# T5 sequence: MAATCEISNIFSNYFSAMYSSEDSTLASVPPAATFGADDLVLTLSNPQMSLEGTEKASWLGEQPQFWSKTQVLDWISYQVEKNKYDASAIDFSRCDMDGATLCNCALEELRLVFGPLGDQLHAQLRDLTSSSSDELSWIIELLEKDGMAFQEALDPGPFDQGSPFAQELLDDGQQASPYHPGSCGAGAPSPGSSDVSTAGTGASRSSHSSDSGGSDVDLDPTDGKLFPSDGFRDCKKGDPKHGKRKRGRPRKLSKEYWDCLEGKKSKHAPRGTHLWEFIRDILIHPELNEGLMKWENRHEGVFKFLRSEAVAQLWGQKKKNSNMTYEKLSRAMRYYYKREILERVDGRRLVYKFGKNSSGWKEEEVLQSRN
# Outline: as §1
# CRX = CRX (Homo sapiens, UniProt O43186 1-299); conditions: protein: recombinant; tags: N-terminal GST; dsDNA, one strand shown
# Sequence of CRX (O43186 whole entry): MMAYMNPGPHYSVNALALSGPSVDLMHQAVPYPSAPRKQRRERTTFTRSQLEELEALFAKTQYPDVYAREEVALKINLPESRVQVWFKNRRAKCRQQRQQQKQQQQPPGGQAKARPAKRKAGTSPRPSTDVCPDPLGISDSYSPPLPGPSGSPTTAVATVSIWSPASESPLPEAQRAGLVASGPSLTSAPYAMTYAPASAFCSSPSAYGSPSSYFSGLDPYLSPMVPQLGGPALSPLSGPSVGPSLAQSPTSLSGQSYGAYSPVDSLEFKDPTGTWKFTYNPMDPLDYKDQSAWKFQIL
# Outline: as §1
# ETV1 = ETV1 (Homo sapiens, UniProt P50549 1-477); conditions: protein: recombinant; tags: N-terminal GST; dsDNA, one strand shown
# Sequence of ETV1 (P50549 whole entry): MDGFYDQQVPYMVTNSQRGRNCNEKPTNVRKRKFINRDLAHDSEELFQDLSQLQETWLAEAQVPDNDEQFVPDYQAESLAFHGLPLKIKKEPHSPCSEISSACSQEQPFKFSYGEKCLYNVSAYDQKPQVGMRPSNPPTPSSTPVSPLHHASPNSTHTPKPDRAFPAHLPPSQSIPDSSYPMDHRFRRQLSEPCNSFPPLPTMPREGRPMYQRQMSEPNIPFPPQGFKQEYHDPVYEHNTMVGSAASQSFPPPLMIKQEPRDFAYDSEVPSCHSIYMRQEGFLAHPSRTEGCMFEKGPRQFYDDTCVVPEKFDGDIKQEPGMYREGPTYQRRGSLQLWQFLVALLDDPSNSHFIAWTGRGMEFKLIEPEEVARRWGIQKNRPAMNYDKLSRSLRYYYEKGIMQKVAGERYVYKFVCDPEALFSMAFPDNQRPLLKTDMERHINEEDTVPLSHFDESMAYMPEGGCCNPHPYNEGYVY
# Outline: as §1
# ERF = target: T6, ERF (Homo sapiens, UniProt P50548 1-548); conditions: protein: recombinant; tags: N-terminal GST; dsDNA, one strand shown
# T6 sequence: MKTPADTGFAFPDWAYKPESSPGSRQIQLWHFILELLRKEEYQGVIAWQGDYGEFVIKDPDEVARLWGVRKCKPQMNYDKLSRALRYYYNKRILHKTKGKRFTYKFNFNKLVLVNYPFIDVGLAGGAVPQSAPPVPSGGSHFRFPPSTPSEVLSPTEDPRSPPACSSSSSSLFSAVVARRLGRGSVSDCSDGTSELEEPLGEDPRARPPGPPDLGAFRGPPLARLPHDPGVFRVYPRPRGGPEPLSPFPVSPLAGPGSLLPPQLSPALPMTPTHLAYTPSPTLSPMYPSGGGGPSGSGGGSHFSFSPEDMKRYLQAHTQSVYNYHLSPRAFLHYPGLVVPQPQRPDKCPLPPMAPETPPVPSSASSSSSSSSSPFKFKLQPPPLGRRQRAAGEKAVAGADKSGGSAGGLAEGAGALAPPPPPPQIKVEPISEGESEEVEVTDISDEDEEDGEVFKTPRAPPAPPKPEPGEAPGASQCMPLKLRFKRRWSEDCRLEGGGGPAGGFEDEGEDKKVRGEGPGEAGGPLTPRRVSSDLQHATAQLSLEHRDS
# Outline: as §1
# ETV3L = target: T7, ETV3L (Homo sapiens, UniProt Q6ZN32 1-361); conditions: protein: recombinant; tags: N-terminal GST; dsDNA, one strand shown
# T7 sequence: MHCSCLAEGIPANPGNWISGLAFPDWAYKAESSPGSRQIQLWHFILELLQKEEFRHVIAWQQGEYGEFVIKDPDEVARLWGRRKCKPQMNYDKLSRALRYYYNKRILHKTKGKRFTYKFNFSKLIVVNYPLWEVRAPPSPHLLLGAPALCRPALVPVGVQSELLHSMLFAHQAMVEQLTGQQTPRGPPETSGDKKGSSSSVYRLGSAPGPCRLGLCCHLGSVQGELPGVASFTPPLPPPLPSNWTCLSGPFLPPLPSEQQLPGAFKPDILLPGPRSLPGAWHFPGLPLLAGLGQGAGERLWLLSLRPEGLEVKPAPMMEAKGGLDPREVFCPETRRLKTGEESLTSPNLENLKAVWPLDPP
# Outline: as §1
# ETS2 = target: T8, ETS2 (Homo sapiens, UniProt P15036 1-469); conditions: protein: recombinant; tags: N-terminal GST; dsDNA, one strand shown
# T8 sequence: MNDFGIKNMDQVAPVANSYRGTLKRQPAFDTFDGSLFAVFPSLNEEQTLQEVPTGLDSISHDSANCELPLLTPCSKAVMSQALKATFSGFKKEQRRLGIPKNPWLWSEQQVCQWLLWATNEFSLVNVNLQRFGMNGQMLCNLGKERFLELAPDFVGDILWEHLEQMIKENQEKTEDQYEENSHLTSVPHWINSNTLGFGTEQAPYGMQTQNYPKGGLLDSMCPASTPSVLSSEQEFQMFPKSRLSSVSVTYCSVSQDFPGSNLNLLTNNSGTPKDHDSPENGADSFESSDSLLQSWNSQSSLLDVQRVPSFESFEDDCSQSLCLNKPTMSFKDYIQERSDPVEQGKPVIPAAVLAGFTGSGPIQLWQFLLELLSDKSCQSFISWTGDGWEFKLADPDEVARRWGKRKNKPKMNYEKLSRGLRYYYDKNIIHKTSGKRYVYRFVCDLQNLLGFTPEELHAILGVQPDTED
# Outline: as §1
# SPDEF = target: T9, SPDEF (Homo sapiens, UniProt O95238 1-335); conditions: protein: recombinant; tags: N-terminal GST; dsDNA, one strand shown
# T9 sequence: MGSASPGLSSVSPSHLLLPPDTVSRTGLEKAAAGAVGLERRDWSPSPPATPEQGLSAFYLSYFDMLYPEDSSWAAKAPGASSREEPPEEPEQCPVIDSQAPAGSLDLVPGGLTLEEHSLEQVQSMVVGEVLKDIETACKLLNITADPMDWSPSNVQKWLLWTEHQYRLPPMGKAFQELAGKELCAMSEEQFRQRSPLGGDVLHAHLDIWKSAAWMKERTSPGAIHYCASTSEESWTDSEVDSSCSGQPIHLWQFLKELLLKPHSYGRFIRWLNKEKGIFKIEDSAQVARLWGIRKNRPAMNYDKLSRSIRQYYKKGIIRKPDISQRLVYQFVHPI
# Outline: as §1
# ETV7 = target: T10, ETV7 (Homo sapiens, UniProt Q9Y603 1-341); conditions: protein: recombinant; tags: N-terminal GST; dsDNA, one strand shown
# T10 sequence: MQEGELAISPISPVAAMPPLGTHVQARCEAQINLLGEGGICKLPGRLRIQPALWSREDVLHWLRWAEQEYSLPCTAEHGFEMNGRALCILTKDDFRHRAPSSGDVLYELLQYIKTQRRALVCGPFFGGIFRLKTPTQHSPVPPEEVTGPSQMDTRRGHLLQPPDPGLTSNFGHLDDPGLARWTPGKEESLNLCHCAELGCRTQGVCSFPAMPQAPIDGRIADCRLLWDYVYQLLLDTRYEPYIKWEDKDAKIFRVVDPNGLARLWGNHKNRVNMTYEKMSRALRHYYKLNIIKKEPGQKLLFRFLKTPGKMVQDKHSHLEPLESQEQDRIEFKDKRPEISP
# Outline: as §1
# ELF5 = target: T11, ELF5 (Homo sapiens, UniProt Q9UKW6-2 1-255); conditions: protein: recombinant; tags: N-terminal GST; dsDNA, one strand shown
# T11 sequence: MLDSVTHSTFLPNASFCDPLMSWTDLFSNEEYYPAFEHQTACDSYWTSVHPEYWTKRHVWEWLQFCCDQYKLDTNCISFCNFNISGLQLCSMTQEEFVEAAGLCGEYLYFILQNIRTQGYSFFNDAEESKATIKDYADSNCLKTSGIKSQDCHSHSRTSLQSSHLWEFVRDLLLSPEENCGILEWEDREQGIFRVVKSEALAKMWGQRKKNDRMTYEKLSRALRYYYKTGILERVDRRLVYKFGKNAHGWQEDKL
# Outline: as §1
# ETV3 = target: T12, ETV3 (Homo sapiens, UniProt P41162-2 1-143); conditions: protein: recombinant; tags: N-terminal GST; dsDNA, one strand shown
# T12 sequence: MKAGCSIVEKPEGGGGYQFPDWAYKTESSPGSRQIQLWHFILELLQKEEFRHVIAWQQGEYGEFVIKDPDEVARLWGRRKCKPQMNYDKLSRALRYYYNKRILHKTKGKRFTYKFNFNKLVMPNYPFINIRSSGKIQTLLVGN
# Outline: as §1
# ETV6 = ETV6 (Homo sapiens, UniProt P41212 1-452); conditions: protein: recombinant; tags: N-terminal GST; dsDNA, one strand shown
# Sequence of ETV6 (P41212 whole entry): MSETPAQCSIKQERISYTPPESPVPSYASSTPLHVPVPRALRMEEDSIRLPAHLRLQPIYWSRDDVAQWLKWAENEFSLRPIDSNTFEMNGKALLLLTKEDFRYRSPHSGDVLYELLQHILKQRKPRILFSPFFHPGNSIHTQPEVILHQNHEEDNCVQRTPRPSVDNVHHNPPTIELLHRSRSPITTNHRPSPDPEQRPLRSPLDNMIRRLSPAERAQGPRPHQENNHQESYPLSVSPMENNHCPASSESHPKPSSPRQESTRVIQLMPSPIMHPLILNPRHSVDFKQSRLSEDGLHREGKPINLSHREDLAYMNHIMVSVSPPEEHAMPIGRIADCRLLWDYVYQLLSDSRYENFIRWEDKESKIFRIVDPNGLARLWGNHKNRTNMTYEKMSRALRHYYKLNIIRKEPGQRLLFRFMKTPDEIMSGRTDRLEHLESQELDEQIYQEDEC
# Outline: as §1
sequence,measurement,setting,value
CTAAAA,binding signal,FEV,"1.09 fold enrichment (6-mer frequency, TF over GST control)"
same,binding signal,ETV5,"1.16 fold enrichment (6-mer frequency, TF over GST control)"
same,binding signal,HSF1,"1.26 fold enrichment (6-mer frequency, TF over GST control)"
same,binding signal,SPIC,"1.25 fold enrichment (6-mer frequency, TF over GST control)"
same,binding signal,ELF4,"1.24 fold enrichment (6-mer frequency, TF over GST control)"
same,binding signal,ELK4,"1.21 fold enrichment (6-mer frequency, TF over GST control)"
same,binding signal,ETV2,"1.21 fold enrichment (6-mer frequency, TF over GST control)"
same,binding signal,ELF3,"1.12 fold enrichment (6-mer frequency, TF over GST control)"
same,binding signal,CRX,"1.4 fold enrichment (6-mer frequency, TF over GST control)"
same,binding signal,ETV1,"1.19 fold enrichment (6-mer frequency, TF over GST control)"
same,binding signal,ERF,"1.2 fold enrichment (6-mer frequency, TF over GST control)"
same,binding signal,ETV3L,"1.2 fold enrichment (6-mer frequency, TF over GST control)"
same,binding signal,ETS2,"1.21 fold enrichment (6-mer frequency, TF over GST control)"
same,binding signal,SPDEF,"1.19 fold enrichment (6-mer frequency, TF over GST control)"
same,binding signal,ETV7,"1.1 fold enrichment (6-mer frequency, TF over GST control)"
same,binding signal,ELF5,"1.11 fold enrichment (6-mer frequency, TF over GST control)"
same,binding signal,ETV3,"1.12 fold enrichment (6-mer frequency, TF over GST control)"
same,binding signal,ETV6,"1.15 fold enrichment (6-mer frequency, TF over GST control)"

# — PMC7862700, “An all-to-all approach to the identification of sequence-specific readers for epigenetic DNA modifications on cytosine”
